DT40 TDP1 no CPT: qHTS for Inhibitors of human tyrosyl-DNA phosphodiesterase 1 (TDP1): qHTS in cells in absence of CPT. DT40 Tdp1-/- hTDP1 cells, no CPT, ATP luminescence, 48 h. Potency, µM (doses to about 46.2 µM), without a hit: at the highest dose activity change, negative = growth inhibition, actives largely listed as inhibitors. actives 15% (n = 420,000); note: nearly all actives have a fitted effect of over 55% in size
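Camptothecin absent (DMSO only). Human TDP1-complemented DT40 knockout cells, 400 cells/well, 37 °C for minimum 48 hr; ATP measured via CellTiter-Glo, 30 min dark incubation, luminescence.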
ELG1 repair inh: inhibitors of ELG1-dependent DNA repair in HEK293T cells | HEK293T ELG1-luciferase reporter, luminescence, 16 h; DNA damage induced by 5-fluorouridine | Potency, µM (top dose mostly 46.1 µM), inactives show at the highest dose activity change, negative = inhibition, actives largely listed as inhibitors | actives 2.3% (n = 330,000) | AID 504467; note: nearly all actives have a fitted effect of over 55% in size
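Reporter activity after DNA damage by 5-fluorouridine is monitored. Compound-treated cells incubate 16 hr at 37 °C, then ONE-Glo is added for 30 min before luminescence reading.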
RORgamma inh: ROR gamma (mouse) transcription inhibition | Potency, µM (doses to about 53.6 µM), for inactives: top-dose activity change, negative = inhibition, hits mostly inhibitors | Drosophila S2 Gal4-RORgamma UAS-luciferase reporter, 20 h | P51450 | actives 5.4% (n = 310,000) | AID 2551; note: nearly all actives have a fitted effect of over 60% in size
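A Gal4/UAS one-hybrid system in insect cells: metallothionein-promoter Gal4–ROR gamma fusion plus Photinus luciferase reporter. Copper sulfate 700 uM final, 20 hr ambient incubation, luminescent detection after 10 min with reagent.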
Gal4-VP16 FLuc: inhibits Gal4-VP16 luciferase reporter, ROR gamma counter-screen. AID 2546. actives 3.5% (n = 310,000). Drosophila S2 Gal4-VP16 UAS-luciferase, luminescence, 20 h. Potency, µM (top dose mostly 53.6 µM), for the others: top-dose activity, negative = inhibition, usual class: inhibitors;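 note: Gal4-VP16 expression switched on by copper sulfate through the metallothionein promoter; nearly all actives have a fitted effect of over 50% in size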
ALOX12 inh: blocks human arachidonate 12S-lipoxygenase; purified 12hLO, xylenol orange hydroperoxide absorbance; Potency, µM (titrated, usually from 108 µM), for inactives: at the top dose activity change, negative = inhibition, usual class: inhibitors; actives 1.1% (n = 580,000); AID 1671190
Target sequence (P18054 whole entry, looked up): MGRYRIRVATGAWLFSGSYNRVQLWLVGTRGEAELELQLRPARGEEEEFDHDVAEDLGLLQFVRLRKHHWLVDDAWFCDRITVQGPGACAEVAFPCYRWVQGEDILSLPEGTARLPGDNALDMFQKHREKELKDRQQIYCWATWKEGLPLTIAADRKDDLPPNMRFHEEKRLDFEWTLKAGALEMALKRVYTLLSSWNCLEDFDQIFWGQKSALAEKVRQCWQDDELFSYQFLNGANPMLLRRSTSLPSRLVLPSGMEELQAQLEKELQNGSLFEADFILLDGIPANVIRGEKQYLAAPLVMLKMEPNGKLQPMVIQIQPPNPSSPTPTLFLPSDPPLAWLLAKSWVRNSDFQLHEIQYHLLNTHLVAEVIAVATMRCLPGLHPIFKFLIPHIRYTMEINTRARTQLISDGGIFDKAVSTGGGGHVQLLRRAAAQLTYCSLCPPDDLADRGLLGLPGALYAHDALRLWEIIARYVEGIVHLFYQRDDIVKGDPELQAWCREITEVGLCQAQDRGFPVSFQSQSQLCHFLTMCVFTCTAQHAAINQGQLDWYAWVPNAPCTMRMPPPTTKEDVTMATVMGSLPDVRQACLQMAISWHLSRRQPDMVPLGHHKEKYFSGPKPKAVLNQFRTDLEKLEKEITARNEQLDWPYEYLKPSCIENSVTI
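Purified human 12hLO (150 nM final) in 25 mM Hepes, 0.01% Triton X-100, pH 7.0 was preincubated 15 min at room temperature with compound. Then 40 uM arachidonic acid was added, 30 min. Hydroperoxide was read by Fe-XO absorbance ratio 573/405 nm.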
DT40 TDP1 CPT: DT40-hTDP1 cell growth loss with CPT | chicken DT40 Tdp1-/-;hTDP1 cells + 20 nM CPT, ATP luminescence, 48 h | Potency, µM (top dose mostly 46.2 µM), for inactives: at the top dose activity change, negative = growth inhibition, most hits filed as inhibitors | actives 12% (n = 420,000); note: nearly all actives have a fitted effect of over 55% in size
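Chicken DT40 Tdp1-/- cells stably complemented with human TDP1 were seeded at 400 cells/well in medium containing 20 nM camptothecin, exposed to pin-transferred compounds, and grown at 37 °C for at least 48 hr. Viability was read as ATP luminescence.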
* = called active by the depositor; ! = a repeat was not active; [ ] = remark or other dose. In the library only some 15% were active in any assay of this set; here they are far more common. Calls come from the whole dose curve; as a rule, active = well fitted curve in the direction sought with a large enough effect; inconclusive = small, poorly fitted or top-dose-only effect, or another doubt; inactive = no such curve, though single readings can be large; an effect the other way counts as inactive or inconclusive. % is set by controls: 0 for no effect and ±100 for the full control effect; potency is the fitted concentration of half-maximal effect.

Screening CC(=O)Nc1cccc(-c2ccnc3c2CC(C(=O)NCCc2ccccc2)O3)c1 (stereo not given) returned DT40 TDP1 no CPT 2.91µM*, ALOX12 inh -4.5% and DT40 TDP1 CPT 4.61µM*.
`O=C1CC2(CCCCC2)C(=O)N1Cc1ncc(-c2ccccc2)o1` gave ALOX12 inh 13.9%.
For Cc1cc(C)c(Nc2n[nH]c(=S)s2)cc1C the results were DT40 TDP1 no CPT inconclusive, ALOX12 inh 28.2µM* and DT40 TDP1 CPT -15.4%.
`COc1ccccc1C(=O)Sc1ccc(C)cc1` gave ALOX12 inh 10.3%.
For O=C1c2cccc(NCCCNCCO)c2C(=O)c2cccc(NCCCNCCO)c21 the results were DT40 TDP1 no CPT 5.8µM*, ALOX12 inh 5.9% and DT40 TDP1 CPT 5.8µM*.
For N#Cc1ccc(COC(=O)c2cc3ccccc3[nH]2)cc1 the results were ALOX12 inh -24.8%.
Screening CCc1nnc(CN2CCC(C(=O)Nc3cccc(-c4ccco4)c3)CC2)o1 returned ALOX12 inh 72.7%.
`COc1ccc(C(=O)NCCNc2nc3ccc(C)cc3cc2C#N)cc1` gave DT40 TDP1 no CPT inconclusive, ELG1 repair inh 1.6%, RORgamma inh inconclusive, Gal4-VP16 FLuc inconclusive, ALOX12 inh inconclusive and DT40 TDP1 CPT -13.3%.
O=C(Nc1ccc(-c2nc3cccnc3s2)cc1)c1ccco1 was read as DT40 TDP1 no CPT 13µM*, ELG1 repair inh inconclusive, RORgamma inh 5.0%, Gal4-VP16 FLuc -0.9%, ALOX12 inh 8.7% and DT40 TDP1 CPT inconclusive.
COc1cccc(N(C(=O)c2snc(C(N)=O)c2N)C(C(=O)NCc2ccccc2)c2ccc(O)cc2)c1 (stereo not given) was read as DT40 TDP1 no CPT 18.4µM*, ELG1 repair inh inconclusive, RORgamma inh 23.1%, Gal4-VP16 FLuc -6.4%, ALOX12 inh -4.0% and DT40 TDP1 CPT inconclusive.
Screening O=C1C=C(NCc2ccc(Cl)cc2)CC(c2ccco2)C1 (stereo not given) returned DT40 TDP1 no CPT inconclusive, ELG1 repair inh inconclusive, RORgamma inh 36.8%, Gal4-VP16 FLuc -2.0%, ALOX12 inh 0.0% and DT40 TDP1 CPT 23.1µM*.
Screening Cc1cc(C)cc(CN2CCC(C(=O)NCC(F)(F)F)CC2)c1 returned ALOX12 inh -54.0%.
`CC(=O)c1cccc(NC(=O)c2onc(C)c2Cl)c1` gave DT40 TDP1 no CPT -13.0%, ELG1 repair inh inconclusive, RORgamma inh 11.6%, Gal4-VP16 FLuc 2.1%, ALOX12 inh -8.2% and DT40 TDP1 CPT 13.6%.
For Cc1cc(C(=O)CSc2nc3ccccc3[nH]2)c(C)n1Cc1ccco1 the results were DT40 TDP1 no CPT 5.8µM*, ELG1 repair inh inconclusive, RORgamma inh inconclusive, Gal4-VP16 FLuc 15.8µM*, ALOX12 inh -6.7% and DT40 TDP1 CPT 8.2µM*.
For CCN(CC)C(=O)CSc1nnc(-c2cc(-c3ccc(Cl)cc3)nc3ccccc23)o1 the results were DT40 TDP1 no CPT inconclusive, ELG1 repair inh inconclusive, RORgamma inh 7.0%, Gal4-VP16 FLuc -0.4%, ALOX12 inh -17.5% and DT40 TDP1 CPT -67.7%.
For COc1cc(O)c(C(CCN2CCN(c3ccccc3)CC2)c2cc(OC)c(OC)c(OC)c2)c(OC)c1 (stereo not given) the results were DT40 TDP1 no CPT 23.1µM*, ELG1 repair inh -12.4%, RORgamma inh -17.4%, Gal4-VP16 FLuc -4.9%, ALOX12 inh inconclusive and DT40 TDP1 CPT 20.6µM*.
Screening O=C(Nc1ccc(F)cc1F)C1CCN(c2ncnc3c2sc2cccc(F)c23)CC1 returned DT40 TDP1 no CPT 16.4µM*, ELG1 repair inh 3.1%, RORgamma inh -0.8%, Gal4-VP16 FLuc -3.4%, ALOX12 inh 16.4% and DT40 TDP1 CPT 6.51µM*.
For COc1ccc(-c2c(C)oc3cc(OCCN4CCC(C)CC4)ccc3c2=O)cc1OC the results were ALOX12 inh 15.9%.
For O=C1NC2(CCCN(Cc3ccc(C(F)(F)F)cc3)C2)COc2ccccc21 (stereo not given) the results were ALOX12 inh 64.1%.
c1cnc2c(c1)ccc1cccnc12 was read as DT40 TDP1 no CPT 3.66µM*, ELG1 repair inh inconclusive, RORgamma inh inconclusive, Gal4-VP16 FLuc inconclusive, ALOX12 inh -0.2% and DT40 TDP1 CPT 3.66µM*.
`C#CCN(C[C@@H]1[C@@H](OC(=O)NC2CCCC2)[C@@H](OC(=O)NC2CCCC2)CN(C(=O)OC(C)C)N1C(=O)OC(C)C)S(=O)(=O)c1ccc(C)cc1` gave DT40 TDP1 no CPT 20.6µM*, ALOX12 inh 12.7% and DT40 TDP1 CPT inconclusive.
Screening O=C(O)CCC(=O)N1Cc2ccccc2CC2(CCN(Cc3cccnc3)C2)C1 (stereo not given) returned ALOX12 inh 8.3%[6.33 µM].
For COC(=O)c1ccccc1NC(=O)COC(=O)c1ccccc1N=Nc1ccc(N(C)C)cc1 the results were DT40 TDP1 no CPT 16.4µM*, ELG1 repair inh inconclusive, RORgamma inh 29.0%, Gal4-VP16 FLuc -6.4%, ALOX12 inh -16.9% and DT40 TDP1 CPT 16.4µM*.
Cc1cccc(NC(=S)Nc2cccc(C)n2)n1 was read as DT40 TDP1 no CPT 5.17µM*, ELG1 repair inh 3.6%, RORgamma inh inconclusive, Gal4-VP16 FLuc 6.31µM*, ALOX12 inh 0.0% and DT40 TDP1 CPT inconclusive.
Screening COCc1nncn1C1CCN(S(=O)(=O)c2cc(F)ccc2OC)CC1 returned ALOX12 inh 33.8%.
COCCN1CCCCCC(O)c2cc(C(=O)NCCCc3ccccc3)ccc21 (stereo not given) was read as ALOX12 inh 27.7%.
c1ccc(COC2CCCN(Cc3nc(-c4cccs4)no3)C2)nc1 (stereo not given) was read as DT40 TDP1 no CPT -15.3%, ELG1 repair inh -14.4%, RORgamma inh 2.5%, Gal4-VP16 FLuc -21.8%, ALOX12 inh -12.8% and DT40 TDP1 CPT 12.0%.
